High-throughput results (PubChem BioAssay)
eLon inh: inhibitors of E. coli Lon protease, primary screen, biochemical, fluorescence polarization. hit rate 0.42% among 360,000. AID 602123, 2011. purified E. coli Lon protease. inhibition, % at 7.94 µM. P0A9M0; in the data active means inhibition above about 13%, passing the limit was not always enough;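 further: 0% = enzyme with probe and DMSO and 100% = no enzyme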
PAFAH1B2 inh: PAFAH1B2 enzyme inhibitors, primary screen, biochemical, fluorescence polarization, human; recombinant PAFAH1B2, FP-rhodamine activity probe; inhibition, % at 3.39 µM; AID 492953, 2010; hit rate 1.2% among 340,000;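 active means inhibition above the mean of all tested compounds plus 3 SD, cut at about 24% in these data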;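 further: 0% = enzyme with DMSO and 100% = wells lacking PAFAH1B2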
Target sequence (P68402 whole entry, looked up): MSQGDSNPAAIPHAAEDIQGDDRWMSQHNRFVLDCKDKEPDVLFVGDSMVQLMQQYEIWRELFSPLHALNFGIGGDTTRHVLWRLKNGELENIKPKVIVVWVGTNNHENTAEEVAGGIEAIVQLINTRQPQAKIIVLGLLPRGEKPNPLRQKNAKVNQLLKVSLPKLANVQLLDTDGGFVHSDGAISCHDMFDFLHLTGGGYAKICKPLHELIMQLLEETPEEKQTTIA
Rin1 Abl inh: inhibitors of Rin1-Abl protein binding, primary screen, biochemical, TR-FRET; AID 588664, 2011; Tyrosine-protein kinase ABL1 (Homo sapiens) + Ras and Rab interactor 1 (Homo sapiens), …; inhibition, % at 7.35 µM; hit rate 0.4% among 360,000; in the data active means inhibition above about 5%, passing the limit was not always enough
pPAFAH FP inh: pPAFAH enzyme inhibitors, primary screen, biochemical, fluorescence polarization, human; recombinant pPAFAH, FP-rhodamine probe fluorescence polarization; inhibition, % at 3.39 µM; hit rate 1.5% among 330,000;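 active means inhibition above the mean inhibition across the screen plus 3 SD, cut at about 25% in these data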;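 further: inhibitors block binding of the rhodamine activity-based probe so polarization drops; 0% = enzyme with DMSO and 100% = wells lacking pPAFAH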
PAFAH2 inh: PAFAH2 enzyme inhibitors, primary screen, biochemical, fluorescence polarization, human. Platelet-activating factor acetylhydrolase 2, cytoplasmic (Homo sapiens), Q99487. hit rate 0.99% among 340,000. inhibition, % at 3.39 µM. recombinant PAFAH2, FP-rhodamine activity probe. AID 492956, 2010;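 active means inhibition above the mean over all tested compounds plus 3 SD, cut at about 30% in these data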;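 further: inhibitors block probe labeling of enzyme so polarization drops; 0% = enzyme with DMSO and 100% = wells lacking PAFAH2 protein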
PAFAH1B3 FP inh: PAFAH1B3 enzyme inhibitors, primary screen, biochemical, fluorescence polarization, human. recombinant PAFAH1B3, FP-rhodamine probe. inhibition, % at 3.39 µM. hit rate 0.28% among 340,000. AID 492972, 2010;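 active means inhibition above the screen-wide average of all tested compounds plus 3 SD, cut at about 25% in these data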;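 further: 0% = enzyme with DMSO only and 100% = wells lacking PAFAH1B3 protein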
E coli Lon conf: E. coli Lon protease inhibitor retest, confirmation, biochemical, fluorescence polarization. shares compounds with eLon inh. purified E. coli Lon. inhibition, % at 7.94 µM. hit rate 31% among 1,400; in the data active means inhibition above about 16%;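 further: 0% = enzyme with probe and DMSO and 100% = no enzyme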
* hit, by the source's call; . = no result given. Rows were chosen to be rich in hits. Some 3.1% of all compounds tested hit in one or more screens of this group.

SMILES	eLon inh	PAFAH1B2 inh	Rin1 Abl inh	pPAFAH FP inh	PAFAH2 inh	PAFAH1B3 FP inh	E coli Lon conf
COc1ccc(-c2cc(=O)c3c(O)cc(O)cc3o2)cc1	-4	-2	-3	4	1	13	.
CN1CCN(C2=C(NS(=O)(=O)c3ccccc3)C(=O)c3ccccc3C2=O)CC1	6	2	-1	2	8	7	.
O=Cc1cc(N=Nc2cccc(C(=O)O)c2)ccc1O	15*	4	1	5	-6	4	24*
COCCC1CCCCN1C(=O)c1cc(COc2ccc(-n3cncn3)cc2)on1 (configuration not stated)	6	8	0	4	-5	-2	.
CC1=C(C(N)=O)S(=O)(=O)c2ccccc21	18*	2	-2	4	-1	-4	29*
CC(=O)Nc1ccc(S(=O)(=O)NCCNS(=O)(=O)c2ccc(NC(C)=O)cc2)cc1	-7	0	1	1	11	4	.
Cc1cc2cc3c(=O)[nH]c(=O)cc-3n(CC(O)C(O)C(O)CO)c2cc1C (configuration not stated)	87*	.	-28	.	.	.	91*
CC1CCN(c2c(NCC3CCC(C(=O)NCCCc4ccccc4)CC3)c(=O)c2=O)CC1 (configuration not stated)	.	.	.	3	.	.	.
COCCNc1nc(C)cc(-c2cc(C(=O)Nc3ccccc3)on2)n1	29*	-2	2	0	3	7	3
CC1CC1C(=O)OCC(=O)Nc1ccc2[nH]c(=O)[nH]c2c1 (configuration not stated)	12	0	3	8	-12	4	.
O=C(NCCOC(=O)c1ccc(Cl)cc1)c1cccnc1	16*	3	1	0	-7	6	-9
Cc1[nH]n(-c2ccccc2)c(=O)c1/C=N/NC(=O)c1ccccc1F	21*	4	0	10	7	10	-6
Clc1ccc(CNc2ncnc3[nH]ncc23)c(Cl)c1	0	18	1	.	3	0	.
CCOC(=O)C1=C(COC(=O)Cc2c(F)cccc2Cl)NC(=O)NC1C (configuration not stated)	24*	-3	0	-3	16	4	-1
CC(=O)NC(c1ccccc1)c1cc([N+](=O)[O-])c2cccnc2c1O (configuration not stated)	-3	3	3	13	7	8	.
CC(=O)N/N=C/c1cc(C(C)(C)C)cc(/C=N/NC(C)=O)c1O	41*	.	-2	1	.	.	75*
O=C(CCc1nnc2ccc(N3CCC4(CC3)OCCO4)nn12)NCc1ccccc1Cl	4	2	0	5	2	1	.
COc1ccc(CCNC(=O)CSc2ccc3ccccc3c2)cc1OC	13	-1	-5	17	2	12	.
CC(C)CCN(C(=O)CNC(=O)c1ccco1)C(C(=O)NC1CCCCC1)c1cccnc1 (configuration not stated)	-8	1	4	4	4	2	.
CCOc1cccc(C2C(C#N)=C(N)Oc3cc(C)[nH]c(=O)c32)c1OCC (configuration not stated)	2	6	1	9	-2	0	.
CC1CN(CC(=O)NCc2ccc(F)cc2)CC(C)O1 (configuration not stated)	-3	4	1	6	-4	2	.
CCc1cccc(C)c1NC(=O)C1=C(C(=O)O)CCCC1	19*	7	-6	4	4	9	32*
Cc1cnc(C(=O)OCC(=O)NC2CCCC(C)C2C)cn1 (configuration not stated)	-3	5	1	4	0	5	.
COc1ccc(C=NOCC(=O)OCC(=O)Nc2ccc(OC)cc2)cc1	50*	5	0	20	-5	15	21*
CCC(C)(C)NC(=O)C(c1cccc(OC)c1OC)N(CCC(C)C)C(=O)CCC(=O)Nc1cc(C)on1 (configuration not stated)	1	-3	4	0	6	-1	.
CCOC(=O)N1CCN(C(=O)CSc2ccc3nnc(-c4ccncc4)n3n2)CC1	24*	-1	-6	1	11	1	3
